Measured values as given in PubChem BioAssay (Tox21).
Values joined by “and” are separate entries in the source; they are usually repeats but may differ in a detail not shown here. Identical values can stand only once. Records with an inconclusive call do not appear. Entries that show only a call come without a potency. Some structures have more than one record in an assay (separate samples or runs), and their calls can disagree. Active and inactive are the calls of the source. Calls come from the whole dose curve; as a rule, active = well fitted cell-killing curve with a large enough effect in the repeat runs; inconclusive = weak or mixed curves; inactive = no such curve, though single readings can be large or run the other way.

Assay: qHTS assay to identify small molecule antagonists of the androgen receptor (AR) signaling pathway - cell viability counter screen (AID 743033; note: nearly all actives have a fitted effect of over 45% in size)
Details: AR-bla HEK293 viability, CellTiter-Glo luminescence, 16 h; series mostly up to 58.5 µM
From the text: National Center for Advancing Translational Sciences [NCATS]
NIH Chemical Genomics Center [NCGC]
U.S. Environmental Protection Agency [EPA]
National Institutes of Environmental Health Sciences [NIEHS]
National Toxicology Program [NTP]
U.S. Food and Drug Administration [FDA]
Androgen receptor (AR), a nuclear hormone receptor, plays a critical role in AR-dependent prostate cancer and other androgen related diseases. Endocrine disrupting chemicals (EDCs) and their interactions with steroid hormone receptors like AR may cause disruption of normal endocrine function as well as interfere with metabolic homeostasis, reproduction, developmental and behavioral functions. To identify the compounds that inhibit AR signaling, GeneBLAzer AR-UAS-bla-GripTite cell line (Invitrogen, Carlsbad, CA, USA) containing a beta-lactamase reporter gene under control of an Upstream Activator Sequence (UAS) stably integrated into HEK293 cells was used to screen the Tox21 10K compound library. The cytotoxicity of the Tox21 compound library against the AR-bla cell line was tested in parallel by measuring the cell viability using CellTiter-Glo assay in the same wells.
Tox21 Assay Protocol Summary:
AR-bla cells were dispensed at 2,000 cells/5 uL of assay medium per well into black wall/clear-bottom 1536-well plates using a Multidrop Combi (ThermoFisher Scientific, Waltham, MA) dispenser. After the assay plates were incubated at a 37C and 5% CO2 for 4 hr, 23 nL of compounds dissolved in DMSO, positive controls or DMSO only was transferred to the assay plate by a Pintool station (Kalypsys, San Diego, CA), followed by addition of 1 uL of agonist (R1881) in culture medium using a Bioraptr Flying Reagent Dispenser (FRD) workstation (Beckman Coulter, Indianapolis, IN, USA). The plates were incubated at a 37C and 5% CO2 for 16 h. After 1 uL of LiveBLAzerTM B/G FRET substrate was added using a Bioraptr FRD, the plates were incubated at room temperature for 2 h and fluorescence intensity was measured by an Envision plate reader (PerkinElmer, Shelton, CT). For cell viability readout that measures cytotoxicity, 4 ul/well of CellTiter-Glo reagent was added into the assay plates using a Bioraptr FRD. After 30 min incubation at room temperature, the luminescence intensity in the plates was measured using a ViewLux (PerkinElmer) plate reader.
Potency is the fitted concentration of half-maximal effect.

Compound	Potency
Clc1ccc2n[nH]nc2c1	inactive
O=c1c(-c2ccccc2)c1-c1ccccc1	21.3 µM (active)
CCOC(=O)O[C@H](C)OC(=O)c1ccc2c(c1)cc(C(=O)NC1CCN(C(C)C)CC1)n2Cc1cc(-c2ccc(Cl)s2)on1	7.25 µM (active)
Cc1cc(O)c(C(C)(C)C)cc1C(C)(C)C	21.9 µM (active)
CCCCCCCCCCCC(=O)NCCCN(C)C	43.6 µM (active)
Cc1onc(-c2c(Cl)cccc2Cl)c1C(=O)N[C@@H]1C(=O)N2[C@@H]1SC(C)(C)[C@@H]2C(=O)O	inactive
CC/C(=C(\c1ccc(O)cc1)c1ccc(OCCN(C)C)cc1)c1ccccc1	15.5 µM (active)
CCN(C(=O)N(CC)c1ccccc1)c1ccccc1	inactive
Cc1ccc(-n2nc(C(C)(C)C)cc2NC(=O)Nc2ccc(OCCN3CCOCC3)c3ccccc23)cc1	inactive
C=C(C)C(=O)OCC[N+](C)(C)C	inactive
CCOC(=O)c1nc(C(Cl)(Cl)Cl)n(-c2ccc(Cl)cc2Cl)n1	49 µM (active)
CCCCCCCCCCCCCCCC(=O)OC[C@H](O)[C@H]1OC(=O)C(O)=C1O	inactive
CCc1cc(Cc2cc(CC)c(N)c(CC)c2)cc(CC)c1N	inactive
O=S1(=O)CC(Cl)(Cl)C(Cl)(Cl)C1	4.36 µM (active)
CCCCCCCCCCn1cc[n+](CCCCCCCCCC)c1C	4.37 µM (active)
CCCCCCCCCCCC[N+](C)(C)CCCCCCCCCCCC	19.5 µM (active)
CCCC(c1cc(C(C)(C)C)c(O)cc1C)c1cc(C(C)(C)C)c(O)cc1C	22.1 µM (active)
Cc1c(C)c2c(c(C)c1O)CCC(C)(COc1ccc(CC3SC(=O)NC3=O)cc1)O2 (stereo not given)	inactive and 24.5 µM (active)
CNC(=O)c1ccccc1	inactive
CCCCCCCCCCCCCCCS(=O)(=O)Oc1ccccc1	inactive

Compound	Potency
CC(=O)SC[C@@H](Cc1ccccc1)C(=O)NCC(=O)OCc1ccccc1	inactive
NC(=O)N1C(=O)C(C(=O)c2cc(Cl)cs2)c2cc(F)c(Cl)cc21 (stereo not given)	inactive
NNc1nc(-c2ccc([N+](=O)[O-])cc2)cs1	30.9 µM (active)
C[C@]12CCC(=O)C=C1CC[C@@H]1[C@@H]2[C@@H](O)C[C@@]2(C)[C@H]1CC[C@]2(O)C(=O)COC(=O)CCC(=O)O	inactive
NNc1nc(-c2ccc(N)cc2)cs1	inactive
O=C(OCC1CO1)C1CCCCC1C(=O)OCC1CO1 (stereo not given)	inactive
CCCC/C=C/CCCCO	inactive
COc1cccc(N)c1	inactive
CC(C)(C)C(=O)OCOC(=O)C1N2C(=O)CC2S(=O)(=O)C1(C)C (stereo not given)	inactive
On1ccccc1=S	0.385 µM (active)
CS(=O)(=O)CCNCc1ccc(-c2ccc3ncnc(Nc4ccc(OCc5cccc(F)c5)c(Cl)c4)c3c2)o1	inactive
C=CC(=O)OCCn1c(=O)n(CCOC(=O)C=C)c(=O)n(CCOC(=O)C=C)c1=O	15.5 µM (active)
Cc1ccc(O)c2ncccc12	16.9 µM (active)
COc1ccc(CN2CCN(C(c3ccc(F)cc3)c3ccc(F)cc3)CC2)c(OC)c1OC	23.9 µM (active)
CCCCCOC(=O)CCCC	inactive
CCC(C)(C)C1CCCCC1OC(C)=O (stereo not given)	inactive
Cc1cc(O)c2ccccc2c1O	inactive
CC(C)(C)c1ccc(C(=O)CCCN2CCC(OC(c3ccccc3)c3ccccc3)CC2)cc1	inactive
NNc1nc(-c2ccccc2)cs1	inactive
CCCCCCCCCCCCCCCC[N+](C)(C)CCN(Cc1ccc(OC)cc1)c1ncccn1	inactive
